Shown are actives, neighbours in structure and some others; about 1.6% of the full set was active somewhere.
KCNQ2 inh – KCNQ2 (rat) channel inhibition | O88943 | CHO-K1 KCNQ2, FluxOR thallium flux, 20 min; stronger effect = lower value | B-score at 10 µM | 310,000 tested, 1.1% active | AID 2156;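 active = fluorescence ratio B-score at most minus 3 library SDs, with starting brightness B-score within 2 library SDs, cut at about -5.5 in these data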
Target sequence (O88943 whole entry, looked up): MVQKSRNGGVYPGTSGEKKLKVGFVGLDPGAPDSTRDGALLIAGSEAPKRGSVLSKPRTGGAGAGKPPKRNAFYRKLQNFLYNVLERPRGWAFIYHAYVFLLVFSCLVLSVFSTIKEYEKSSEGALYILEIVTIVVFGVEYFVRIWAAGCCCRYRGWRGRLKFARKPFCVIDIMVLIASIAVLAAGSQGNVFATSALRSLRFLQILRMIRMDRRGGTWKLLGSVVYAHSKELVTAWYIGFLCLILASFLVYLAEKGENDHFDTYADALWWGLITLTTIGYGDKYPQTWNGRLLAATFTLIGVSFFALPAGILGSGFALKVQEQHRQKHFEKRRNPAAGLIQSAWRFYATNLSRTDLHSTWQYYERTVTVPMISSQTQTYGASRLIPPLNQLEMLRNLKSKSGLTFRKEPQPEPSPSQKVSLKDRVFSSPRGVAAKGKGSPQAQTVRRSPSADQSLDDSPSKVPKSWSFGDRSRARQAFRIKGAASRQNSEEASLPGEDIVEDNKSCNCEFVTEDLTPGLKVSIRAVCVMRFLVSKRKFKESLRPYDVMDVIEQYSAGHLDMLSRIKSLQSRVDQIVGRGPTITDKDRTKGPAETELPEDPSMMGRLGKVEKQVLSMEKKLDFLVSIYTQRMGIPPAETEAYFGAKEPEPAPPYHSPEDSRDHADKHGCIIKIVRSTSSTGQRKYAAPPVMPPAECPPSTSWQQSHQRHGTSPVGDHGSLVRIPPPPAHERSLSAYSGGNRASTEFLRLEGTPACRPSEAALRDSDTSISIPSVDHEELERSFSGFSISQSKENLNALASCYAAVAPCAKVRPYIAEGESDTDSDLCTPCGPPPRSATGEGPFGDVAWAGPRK
KCNQ2 enhance – KCNQ2 (rat) channel potentiation; B-score at 10 µM; CHO-K1 KCNQ2, FluxOR thallium flux fluorescence; stronger effect = higher value; O88943; AID 2239; 310,000 tested, 0.54% active;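 active = fluorescence ratio B-score at least 3 SD of library B-scores, with initial fluorescence B-score within 3 of them, cut at about 5.3 in these data; same plate scores as AID 2156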;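 note: B-score of peak minus minimum over baseline fluorescence ratio after K+ and Tl+ stimulus; positive B-score means potentiation of KCNQ2 with more thallium influx and brighter signal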
The depositor's hits bear a star.

For COCC1CCCCN1Cc1cn[nH]c1-c1ccc2cc(OC)ccc2c1 (stereo not given) the results were KCNQ2 inh inactive.
Screening C=C(C)CNC(=O)c1ccc2nc(Cc3ccc(OC)cc3)oc2c1 returned KCNQ2 inh inactive.
CCOc1ccc(C(=O)NC(Cc2ccccc2)C(=O)OC)cc1 (stereo not given) was read as KCNQ2 inh inactive.
`CCCNC(=S)N1CCC(NC(=O)c2ccc(C)cc2)CC1` gave KCNQ2 inh -7.3* and KCNQ2 enhance -7.3.
Cc1cc(=O)n2nc(N3CCCC(C(=O)NCc4ccccc4Cl)C3)sc2n1 (stereo not given) was read as KCNQ2 inh inactive.
Screening COc1ccc2c(C)cc(SCC(=O)Nc3nsc(-c4ccc(C)cc4)n3)nc2c1 returned KCNQ2 inh -6.3* and KCNQ2 enhance -6.3.
`CN(C)c1ncc(C2=C(Cl)C(=O)C(N3CCCC3)=C(Cl)C2=O)s1` gave KCNQ2 inh -8.6* and KCNQ2 enhance -8.6.
O=C1c2ccccc2C(Nc2ccc(Cl)cn2)N1Cc1ccccc1 (stereo not given) was read as KCNQ2 inh -6.5* and KCNQ2 enhance -6.5.
`Cc1oc(-c2ccccc2)nc1Cn1cccc1C1=NC(c2ccccc2)CO1` (stereo not given) gave KCNQ2 inh -6* and KCNQ2 enhance -6.
Screening CCN(CC)CCNc1ncnc2c1sc1nc(N3CCCC3)c3c(c12)CC(C)(C)OC3 returned KCNQ2 inh inactive and KCNQ2 enhance 5.8*.
CCOC(=O)/C(=C/c1ccc(OC(=O)c2ccncc2)cc1)C(C)=O was read as KCNQ2 inh -5.7* and KCNQ2 enhance -5.7.
Screening COc1ccc(NC(=O)CCCC(=O)OCC(=O)c2cccc(OC)c2)cc1 returned KCNQ2 inh inactive.
CC(=O)N1CCN(c2nc(CC(C)C)c3c(c2C#N)CCC3)CC1 was read as KCNQ2 inh inactive.
Screening O=C(CNC(=O)c1nc[nH]c1C(=O)N1CCc2ccccc2C1)OCc1ccccc1 returned KCNQ2 inh -5.6* and KCNQ2 enhance -5.6.
Screening Cc1cc(C)c(C)c(OCCNCc2ccccc2)c1 returned KCNQ2 inh inactive.
O=C(CCCC(=O)OCC(Cl)=C(Cl)Cl)Nc1cccc2ccccc12 was read as KCNQ2 inh inactive.
For CN(CC1CCOCC1)C(=O)CC1C(=O)NCCN1CC(c1ccccc1)c1ccccc1 (stereo not given) the results were KCNQ2 inh -5.9* and KCNQ2 enhance -5.9.
O=c1c(Cc2ccc(F)cc2)c(O)ccn1CCc1ccccn1 was read as KCNQ2 inh inactive and KCNQ2 enhance 0.81.
For CN(Cc1ccccc1)C(=O)COc1ccc(C(C)(C)C)cc1 the results were KCNQ2 inh -5.6* and KCNQ2 enhance -5.6.
Screening COC(=O)/C=C1\N/C(=N\c2nc(C)cc(C)n2)N(c2ccc(C)c(C)c2)C1=O returned KCNQ2 inh inactive and KCNQ2 enhance 0.66.
Screening CCCCc1nc(SCC(=O)Nc2cccc(Cl)c2)n[nH]1 returned KCNQ2 inh inactive and KCNQ2 enhance 0.29.
For CC(=O)c1cccc(NC(=O)CCc2nnc3ccc(NCc4ccc5c(c4)OCO5)nn23)c1 the results were KCNQ2 inh inactive and KCNQ2 enhance 1.2.
COc1ccc(CN(CC2CCC(C(=O)O)CC2)C(=S)Nc2ccc(C)c(Cl)c2)cc1 (stereo not given) was read as KCNQ2 inh inactive.
For CC(=O)Oc1cccc(Nc2ncnc3ccccc23)c1 the results were KCNQ2 inh inactive.
COc1ccc(CNC(=O)C2(CC3CC(c4ccccc4)=NO3)CCNCC2)cc1 (stereo not given) was read as KCNQ2 inh inactive and KCNQ2 enhance 0.05.
Screening N/C(=N\OC(=O)c1cccc2ccccc12)c1ccncc1 returned KCNQ2 inh inactive.
COC(=O)CNC(c1ccccc1)c1cc(C)ccc1NC(=O)CNC(=O)OCc1ccccc1 (stereo not given) was read as KCNQ2 inh -5.8* and KCNQ2 enhance -5.8.
For O=C(N/N=C/c1ccc([N+](=O)[O-])cc1)c1cccs1 the results were KCNQ2 inh inactive.
`CCOC(=O)C1=C(N)OC2=C(C(=O)CC(C)(C)C2)C1C1CCCCC1` (stereo not given) gave KCNQ2 inh -7.5* and KCNQ2 enhance -7.5.
For COc1ccc(C(=O)NCc2nnc(SCC(=O)Nc3cc(C)on3)o2)cc1OC the results were KCNQ2 inh inactive.
Screening O=C(Nc1cc(Br)c(O)c(Br)c1)c1cccc(NC(=O)c2ccco2)c1 returned KCNQ2 inh inactive and KCNQ2 enhance 2.8.
For Cc1nc(NC(=O)c2cccc(Cl)c2)sc1C(=O)N1CCCCC1 the results were KCNQ2 inh -7.5* and KCNQ2 enhance -7.5.
Screening Cc1ccc(/C(N)=N/OC(=O)Cc2ccccc2)cc1 returned KCNQ2 inh inactive.
`CCN(Cc1ccccc1)S(=O)(=O)c1ccc2c(c1)NC(=O)CC(=O)N2` gave KCNQ2 inh inactive.
`CCOC(=O)C(=Cc1c[nH]c2ccc(S(=O)(=O)N(C)C)cc12)C(=O)OCC` gave KCNQ2 inh inactive and KCNQ2 enhance 0.91.
COc1cccc(-c2c(C#N)c(SC)nc3cc(C)nn23)c1 was read as KCNQ2 inh inactive and KCNQ2 enhance 0.1.
Screening Cc1ccc(S(=O)(=O)CC(=O)Nc2cc(C)on2)cc1 returned KCNQ2 inh inactive and KCNQ2 enhance 1.8.
`COc1cccc(Nc2nc(NCCO)c3ccccc3n2)c1` gave KCNQ2 inh inactive.
CC(C(=O)NCC1CCCCC1)N(C)Cc1ccc(Br)cc1 (stereo not given) was read as KCNQ2 inh inactive.
`CCOC(=O)c1ccc2c(c1)n(CC)c(/C=C/N(C)c1ccccc1)[n+]2CC` gave KCNQ2 inh inactive.
CC(C)(C)C(O)C(Cc1ccccc1Cl)n1cncn1 (stereo not given) was read as KCNQ2 inh inactive.
For COc1cc(/C=C2/C(=N)N3N=C(CC(=O)N4CCOCC4)SC3=NC2=O)ccc1OCc1ccc(F)cc1 the results were KCNQ2 inh inactive and KCNQ2 enhance 1.1.
`Cc1ccc(N2CC(C)Cn3c2nc2c3c(=O)[nH]c(=O)n2C)cc1C` (stereo not given) gave KCNQ2 inh inactive and KCNQ2 enhance 0.3.
For O=C(Nc1ccncc1Cl)c1ccncc1 the results were KCNQ2 inh inactive and KCNQ2 enhance 0.83.
Screening O=C(c1ccc(S(=O)(=O)Nc2cccc(C(F)(F)F)c2)cc1)N1CCC1 returned KCNQ2 inh inactive and KCNQ2 enhance 0.45.
O=C(Nc1cccc(S(=O)(=O)N2CCCCC2)c1)c1ccc([N+](=O)[O-])o1 was read as KCNQ2 inh inactive and KCNQ2 enhance 8.5*.
`COc1cc2[nH]c(=O)n(CCCCCC(=O)N3CCN(c4ccccc4)CC3)c(=O)c2cc1OC` gave KCNQ2 inh -8.3* and KCNQ2 enhance -8.3.
Screening Cc1ccc(NC(=O)CN2CCCC2)c2c1CC(C)(C)O2 returned KCNQ2 inh inactive and KCNQ2 enhance 1.2.
For Cc1ccc(NC(=S)NCCc2ccccc2)c(C)c1 the results were KCNQ2 inh inactive.
O=C1Cc2ccccc2C(c2ccc(Br)cc2)N1 (stereo not given) was read as KCNQ2 inh -6.3* and KCNQ2 enhance -6.3.
CC1(C)CC(=O)C2=C(C1)OC1=C(C2)C(=O)CC(C)(C)C1 was read as KCNQ2 inh -6* and KCNQ2 enhance -6.
Screening CC(Sc1nc2ccccc2n1C)C(=O)NC(c1ccccc1)c1ccccc1 (stereo not given) returned KCNQ2 inh -6.1* and KCNQ2 enhance -6.1.
Screening O=C1CC(c2ccccc2)=Nc2ccccc2N1Cc1ccccc1 returned KCNQ2 inh -6.2* and KCNQ2 enhance -6.2.
Screening COC(=O)/C(=C\c1cc(OC)c(OC)c(OC)c1)c1nc2ccccc2[nH]1 returned KCNQ2 inh inactive.

Bioassay records deposited in PubChem BioAssay by Johns Hopkins Ion Channel Center.
